Data from PubChem BioAssay AID1233 (SRMLSC, 2008).
Measured potencies and affinities stand elsewhere. Calls of active or inactive are those of the source.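 How the source made its calls: active means a dose-response curve fit returns a half-maximal inhibitory concentration, extrapolated values included; inactive means the fit returns no such concentration.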

target: HMG-CoA reductase [Enterococcus faecalis] (UniProt Q9FD70); test: inhibitors of E. faecalis class II HMGR, confirmation, biochemical, Enterococcus faecalis (AID 1233);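 further: 0% = full reaction carrier wells and 100% = background wells lacking mevalonate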; conditions: purified E. faecalis HMGR, NADPH absorbance 340 nm kinetics; series mostly up to 100 µM; inhibition: at the top concentration

inhibition, inactive:
NNC(=O)C1CC1c1ccc(Cl)cc1 (stereo not drawn) -8.07%
CNc1cc(N2CCCCCC2)ccc1[N+](=O)[O-] -0.58%
COc1ccc(-c2csc(N(CC3CCCO3)C(=O)c3ccco3)n2)cc1 (stereo not drawn) 3.37%
COc1ccc(N2C(=O)C3C4C=CC(C5CC45)C3C2=O)c([N+](=O)[O-])c1 (stereo not drawn) -1.92%
Cc1cccc(C(=O)NC2CCN(C(=O)Nc3ccccc3C)CC2)c1 -0.56%
COn1c(SCc2ccc(C)cc2C)nc2ccccc2c1=O 0.13%
S=c1[nH]c2cc(Cl)ccc2s1 -0.06%
COc1cccc(NC(=O)c2cc(-c3ccncc3)nc3c(C)cc(C)cc23)c1 -5.32%
CCCCCOC(=O)Cn1c(N2CCOCC2)nc2c1c(=O)[nH]c(=O)n2C 0.09%
COc1ccc(S(=O)(=O)N2CC=C(C(=O)Nc3ccc(NC(C)=O)cc3)CC2)cc1 -6.83%
CC(C)OC(=O)NC(C)(C)COC(=O)Nc1cccc(Cl)c1 -4.08%
CC(NCCC(c1ccccc1)c1ccccc1)c1ccccc1 (stereo not drawn) -3.54%
O=C(N/N=C/c1ccc2c(c1)OCO2)c1ccc(NS(=O)(=O)c2cccs2)cc1 -1.17%
CC(=O)c1ccc(N2CCN(C(=O)Cc3n[nH]c(=O)c4ccccc34)CC2)cc1 -5.17%
CC(C)(C)C1(O)CC(C(F)(F)F)=NN1C(=O)CCCc1ccccc1 (stereo not drawn) 0.09%
CN(CC(=O)NCCc1ccccc1)S(=O)(=O)c1ccccc1 -6.56%
Cn1c(=O)c(C(=O)CSc2ccccc2)c(N)n(Cc2ccccc2)c1=O -1.18%
Cc1cc(N2CCN(c3nc(-c4ccc([N+](=O)[O-])cc4)cs3)CC2)c2ccccc2n1 -5.17%
N#CC(c1ccc(Cl)cc1)c1nc2ccccc2nc1C(F)(F)F (stereo not drawn) -0.91%
O=C(O)CCCCCCC1C(=O)NC(=O)N1CCC(O)C1CCCCC1 (stereo not drawn) -3.19%
COc1ccc(-c2nc(CN3CCCCC3c3cccnc3)c(C)o2)c(F)c1 (stereo not drawn) -8.15%
CCOC(=O)C(C(=O)OCC)C1CCS(=O)(=O)C1 (stereo not drawn) -2.07%
Cc1ccc2nsnc2c1N -8.8%
Cn1nccc1C(=O)N1CCc2ccccc21 -1.21%
CC(=O)N1CC2(C)CN(C(C)=O)CC(C)(C1)C2 -9.15%
COc1ccc(-n2c(SCC(N)=O)nc3sc4c(c3c2=O)CCN(C)C4)cc1 1.62%
O=C(O)C(Cc1ccccc1)N1C(=O)C2CCCCC2C1=O (stereo not drawn) -4.28%
S=C1NCCc2ccc(Cl)cc2C1c1ccccc1 (stereo not drawn) -3.66%
O=C(CSCc1ccc(Cl)cc1)NCC1CCCO1 (stereo not drawn) 0.13%
CC(C(=O)NC1CCCc2ccccc21)N1CCN(c2ccc(F)cc2)CC1 (stereo not drawn) -4.6%
Cc1ccc(Cn2nnc3c(=O)n(CC(=O)NCc4ccco4)cnc32)cc1 -3.85%
Cc1ccsc1/C=C1/NC(=O)N(Cc2ccc(F)cc2)C1=O -7.22%
Cc1c(CN2CCc3c([nH]c4ccccc34)C2C2CCCCC2)cnn1C (stereo not drawn) -10%
CCCn1c(SCC(=O)N2CC(=O)Nc3ccccc32)nc2ccccc21 -0.99%
Cc1ccc(NC2=C(N3CCOCC3)C(=O)c3ccccc3C2=O)cc1 -1.54%
COc1ccc(C)cc1NC(=O)C(Sc1nnnn1C)c1ccccc1 (stereo not drawn) -3.54%
Cc1cc(C)n(C2CC(=O)N(c3ccccc3)C2=O)n1 (stereo not drawn) -1.73%
S=C(NCc1ccccc1)N1CCN(c2cccc(Cl)c2)CC1 -0.43%
